# Assay results from the OligoGym collection.
# Biological target: KIAA0564
# Assay: pooled miR-30 sensor sort-seq; sequence = guide strand
# Conditions: shRNA
# Further: reference of the scale not given here.
row,Sequence,sensor-assay potency score (higher = more potent)
1,ATCAACAGTAACAACACCGCTT,0.22
2,TTGTGGAGGAGTAACATCTTTT,-1.09
3,TTTTTCTTTGTAGAACACCAGC,-1.28
4,TTTGCCAGAACAATCATCCTAA,0.448
5,TTAACCTTTGCAATACAGCAAG,-0.99
6,TTTTTTTCTAATGCTGACCTAG,-0.423
7,TTGAATATAACAACTTAAGTTG,-0.73

# Biological target: KIAA0664
# Assay: as above
# Conditions: shRNA
row,Sequence,sensor-assay potency score (higher = more potent)
1,TTCTTCTTGAAGGTCGGGCTGA,-0.121
2,TGCATCTTGGTCTCCTCGCTGG,-0.849
3,AAGTTCTTCTTGAAGGTCGGGC,-0.0493
4,TTGCACTCGACCGAGGAGCAGA,-0.997
5,TTGACGTGCTTGACCACGGGGA,-0.0674
6,TTGGAGACCAGCTCGTCGGCGG,-0.677
7,TTGAAGGTCGGGCTGATCTGGT,-0.0579
8,TTTCTTCTGCAGCACAGCGAAG,-1.66
9,TACGTCTTGAAGATGTGCTTGG,0.188
10,TTGAGCACGTCCTCCTCGGTGA,-0.45
11,TTGCTCTCGTAGACTCGGGCGA,-0.673
12,TTTTCTTCTGCAGCACAGCGAA,-0.902

# Biological target: KIAA0930
# Assay: as above
# Conditions: shRNA
row,Sequence,sensor-assay potency score (higher = more potent)
1,TTATGGATGTGAATGTCCCCGC,-0.555
2,TTCTTGAGCGCCTCGTAGCGGA,-0.914
3,TAAGTGTGCATAGAGAAGGAAG,-1.42
4,TTTGTCACTAGCCACCAGCTCC,-0.835
5,AAGTAGGTGGAGAACATCCAAG,-1.37
6,TTGCTGTACTTGTAGAAGCCAA,-0.811
7,AAAAGCATGTCGTCCTGCCGGG,-0.426
8,TTCTCCATGAAGTAGGTGGAGA,-1.12
9,ATAGAAAAGCATGTCGTCCTGC,0.0437
10,TTCAGCTTCAGCCAGGACCCGA,-1.04
11,TTCTTCATCTCAGCGATCCGGT,-0.0677
12,TCACCTGTAGACACTCGGCTGA,-0.216

# Biological target: KIAA1217
# Assay: as above
# Conditions: shRNA
row,Sequence,sensor-assay potency score (higher = more potent)
1,TAGTGATCCAGATTTTGCCTTT,-0.121
2,TTCTCGATAGACACTGCCCTGT,-0.436
3,TTCTTCAATGAACAAGCTCTGC,-0.544
4,TTGAACTTCCATTCTGTGCCTT,0.894
5,TTTTTTTAAATGTAACTCCGAC,-0.293
6,TGAACTTCCATTCTGTGCCTTG,0.302
7,TTTGCTTGAACTTCCATTCTGT,0.925
8,TTTCTCGATAGACACTGCCCTG,-1.06
9,TATTTTGTAGCTCTGGTCTGTG,0.157
